Source: PubChem
In the library only some 14% were active in any assay of this set; here they are far more common.
Sm TGR inh = S. mansoni TGR enzyme inhibition; purified TGR, DTNB reduction, TNB absorbance 405 nm; AID 485364; Q962Y6; Potency, µM (highest dose often 114 µM), most hits filed as inhibitors; 360,000 compounds, 3% hits; also: nearly all actives have a fitted effect of over 60% in size
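TGR 20 nM + NADPH 100 uM (dispensed conc.), cpd preinc 15 min RT; start with NADPH (500 uM addition) then DTNB (15 mM addition). Kinetic TNB absorbance, 405 nm filter. Four-parameter Hill fit across titration.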
Pf growth 48h = inhibits P. falciparum growth in the first generation, 48 h. P. falciparum luciferase growth in erythrocytes, 48 h. AID 504832. Potency, µM (titrated, usually from 28.7 µM), usual class: inhibitors. 310,000 compounds, 5.9% hits
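Here the parasites carry a stable luciferase gene and grow inside erythrocytes in Albumax-based RPMI medium with compound for one erythrocytic cycle. Activity is scored as loss of luminescent signal.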
Giardia FBPA inh = Giardia lamblia aldolase inhibition; Potency, µM (top dose mostly 59.6 µM), most hits filed as inhibitors; AID 2451; purified Giardia FBPA; A8B2U2; 290,000 compounds, 0.71% hits; also: nearly all actives have a fitted effect of over 55% in size
Target sequence (A8B2U2 whole entry, looked up): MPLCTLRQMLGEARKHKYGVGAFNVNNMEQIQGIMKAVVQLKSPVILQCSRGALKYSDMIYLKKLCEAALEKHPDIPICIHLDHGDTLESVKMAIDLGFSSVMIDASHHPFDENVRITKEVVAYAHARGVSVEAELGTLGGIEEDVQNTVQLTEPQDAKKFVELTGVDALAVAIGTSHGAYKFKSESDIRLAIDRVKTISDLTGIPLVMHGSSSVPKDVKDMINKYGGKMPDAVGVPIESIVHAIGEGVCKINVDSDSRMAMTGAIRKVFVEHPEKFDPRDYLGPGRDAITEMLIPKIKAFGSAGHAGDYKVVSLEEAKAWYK
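Giardia FBPA (40 nM reagent) was preincubated 10 min at RT with compound (up to 57.5 uM final), then substrate plus GAPDH/TPI/NAD/arsenate coupling system with diaphorase/resazurin was added; resorufin fluorescence (525/598 nm) was read after 20 min.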
Pf growth 96h = P. falciparum growth inhibition at 96 hour, primary screen for plastid delayed-death inhibitors; P. falciparum luciferase reporter growth, 96 h; Potency, µM (top dose mostly 28.7 µM), most hits filed as inhibitors; 320,000 compounds, 6.9% hits
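Erythrocytes infected with luciferase-expressing P. falciparum were dispensed at 2% hematocrit and 0.05% parasitemia (final), then incubated with compounds 96 hours at 37 C in 5% CO2. Luminescence after detection reagent addition reported growth.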
HCMV antiviral = blocks human cytomegalovirus replication; activity change, negative = inhibition, % at 57.5 µM; AID 1259415; HFF cells, HCMV-luciferase reporter, 72 h; active compounds read low; 410,000 compounds, 4.5% hits; in the data active = activity change below about -60%; inconclusive = no clear call, values can overlap the other calls; inactive = above about -39%
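Cell-based, HFFs, 1000 cells/well, 16 h 37C; cpds in DMSO + HCMV-luc, MOI 1 PFU/cell; 72 h 37C; OneGlo luminescence after 5 min RT; norm. to buffer vs Salinomycin 10uM.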
Of the large screens only hits and unclear results are named; the others gave an inactive call. Unless noted, calls follow the shape of the dose curve; as a rule, active = well fitted curve in the direction sought with a large enough effect; inconclusive = small, poorly fitted or top-dose-only effect, or another doubt; inactive = no such curve, though single readings can be large; an effect the other way counts as inactive or inconclusive.

Cc1cc(C(=O)Nc2sc3c(c2C#N)CCC(C(C)(C)C)C3)no1 (stereo unspecified)	Pf growth 96h 10µM (no result: Pf growth 48h)
CCOc1ccccc1NC(=O)CSC1=Nc2ccccc2C2=NC(CC(=O)NC3CCCCC3)C(=O)N12 (stereo unspecified)	none (no result: Pf growth 48h, Giardia FBPA inh, Pf growth 96h)
COc1cc(C)ccc1OCC(=O)NC1CCCCCC1	none (no result: Giardia FBPA inh)
CN1CCN(C(=O)C2=C[C@@H](c3csc4ccccc34)C[C@@H](OCCCCO)O2)CC1	Sm TGR inh 45µM
CCC(=O)Nc1ccc2c(c1)nc1n2CCN(C2CCCCC2)C1	Sm TGR inh inconclusive
COc1cc2c(cc1OC)C(/C=C/c1ccc(OC)c(OC)c1OC)=NCC2	none (no result: Sm TGR inh, Pf growth 48h, Pf growth 96h, HCMV antiviral)
Cc1cccc(-c2n[nH]c(=S)n2/N=C/C=C/c2ccco2)c1	Sm TGR inh 11µM
COc1ccc(-n2c(=O)c(-c3cccs3)nc3cnc(N4CCNCC4)nc32)cc1	none (no result: Sm TGR inh, Pf growth 48h, Pf growth 96h, HCMV antiviral)
CCOC(=O)c1ccc(NC(=O)c2cc(C)nn2-c2ccccc2)cc1	HCMV antiviral inconclusive
CC1CCCN(S(=O)(=O)c2ccc(NC(=O)c3nc(SC(C)C)ncc3Cl)cc2)C1 (stereo unspecified)	none (no result: Pf growth 48h, Giardia FBPA inh, Pf growth 96h)
Cc1c(N(C(=O)CNC(=O)c2ccccc2)C2(C(=O)NC3CCCC3)CCCCC2)c(=O)n(-c2ccccc2)n1C	Pf growth 48h 3.7µM, Pf growth 96h inconclusive
Cc1ccc(C)c(NC(=S)NC(NC(=O)Cc2ccccc2)C(Cl)(Cl)Cl)c1 (stereo unspecified)	Pf growth 48h inconclusive, HCMV antiviral inconclusive (no result: Pf growth 96h)
COc1ccc(F)c(CN2CCCC(CO)(Cc3cccc(Cl)c3)C2)c1 (stereo unspecified)	none
COc1cccc(CC2(CO)CCCN(S(=O)(=O)N(C)C)C2)c1 (stereo unspecified)	Pf growth 96h 6.6µM
CCCCn1c(Cn2nc(C(=O)O)c3ccccc3c2=O)nc2cc(S(N)(=O)=O)ccc21	none
OC1(c2cccc(C(F)(F)F)c2)CCN(c2ccc(-c3ccccc3)nn2)CC1	Pf growth 96h 3.7µM
O=c1c(-c2ccc(Cl)cc2)nc2cnc(N3CCNCC3)nc2n1Cc1cccs1	none (no result: Sm TGR inh, Pf growth 48h, Pf growth 96h, HCMV antiviral)
CCOC(=O)c1ccc(N2C(=O)C(CC(N)=O)N(CCc3ccc(OC)c(OC)c3)C2=S)cc1 (stereo unspecified)	Pf growth 48h 15µM
COc1ccc(CCN(Cc2nc3ccccc3c(=O)[nH]2)C(=O)c2ccco2)cc1	Pf growth 48h inconclusive
O=C(c1cc2ccccc2oc1=O)N1CCN(CCc2ccccc2)CC1	Pf growth 96h 9.3µM
O=C(O)C/C=C(\NC(=O)OCc1ccccc1)C(=O)OCc1ccccc1	Sm TGR inh 16µM
CC(CNCCCn1cnc2c(OCc3ccccc3)ncnc21)c1ccccc1 (stereo unspecified)	none (no result: Sm TGR inh, Pf growth 48h, Giardia FBPA inh, Pf growth 96h)
Cc1ccc(S(=O)(=O)c2ccc([N+](=O)[O-])cn2)cc1	Sm TGR inh 0.1µM, Pf growth 48h inconclusive, Pf growth 96h inconclusive, HCMV antiviral -95
COc1ccc(C(=O)OC/C(O)=C(\C#N)c2nc3ccccc3[nH]2)cc1S(=O)(=O)N1CCOCC1	none
O=C(C1=C[C@@H](c2ccccc2)C[C@@H](OCCCCO)O1)N1CCOCC1	Sm TGR inh 40µM
O=[N+]([O-])c1ccc(S(=O)(=O)c2ccccc2)nc1	Sm TGR inh 0.32µM, Pf growth 48h 2.9µM, Pf growth 96h 1.7µM, HCMV antiviral -98
O=C(Nc1ccc2c(c1)nc1n2CCN(C2CCCCC2)C1)c1ccco1	Sm TGR inh inconclusive, Pf growth 48h inconclusive, Pf growth 96h inconclusive, HCMV antiviral inconclusive
O=C(Nc1cc(=O)c2ccccc2o1)N1CCOCC1	Pf growth 48h inconclusive
Cc1nnc(NC(=O)c2nc(S(=O)(=O)Cc3ccccc3)ncc2Cl)s1	Sm TGR inh 22µM, HCMV antiviral -110 (no result: Giardia FBPA inh)
O=C(C1=C[C@@H](c2ccccc2)C[C@@H](OCc2ccc(CO)cc2)O1)N1CCOCC1	Sm TGR inh 45µM
O=C(CCCn1c(=O)[nH]c2cc(Cl)ccc2c1=O)NCCCN1CCN(c2ccc(F)cc2)CC1	Pf growth 48h inconclusive, HCMV antiviral -62
Cc1cc(Br)ccc1NC(=O)c1cn(C2CCCC2)c(=O)c2c1c1ccccc1n2C	none (no result: Pf growth 48h, Giardia FBPA inh, Pf growth 96h)
CCCc1nn(C)c2c(=O)[nH]c(-c3cc(S(=O)(=O)Nc4ccc(NC(C)=O)cc4)ccc3OCC)nc12	Pf growth 48h 9.3µM, Pf growth 96h 12µM
CC1=C[C@@H](C)[C@@H](c2ccc(C(F)(F)F)cc2)OC1=O	none
COc1cc(OC)c(N(C)C(=O)c2c(C)oc3ncn(CC(C)C)c(=O)c23)cc1Cl	none (no result: Pf growth 48h, Giardia FBPA inh, Pf growth 96h)
O=C(Cl)CCCCCCCC(=O)Cl	none (no result: Sm TGR inh, Pf growth 48h, Pf growth 96h, HCMV antiviral)
